The whole screen tested about 330,000 compounds, of which about 5,800 (1.8%) were called active. Shown is part of a subset that was picked to be rich in actives. Unmarked numbers belong to inactive results. Cut-off read from the data, not from the text of the source: active = inhibition mostly above about 38% (no sharp cut-off); inactive = mostly below about 40%.
biological target: Orexin/Hypocretin receptor type 1 (Homo sapiens) (UniProt O43613); test: blocks the human orexin 1 receptor (AID 485270); settings: OX1R-expressing cells, FRET antagonist read-out; at 6.6 µM; active compounds read high;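 note: 0% = agonist challenge alone and 100% = reference antagonist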
Sequence (O43613 whole entry, looked up): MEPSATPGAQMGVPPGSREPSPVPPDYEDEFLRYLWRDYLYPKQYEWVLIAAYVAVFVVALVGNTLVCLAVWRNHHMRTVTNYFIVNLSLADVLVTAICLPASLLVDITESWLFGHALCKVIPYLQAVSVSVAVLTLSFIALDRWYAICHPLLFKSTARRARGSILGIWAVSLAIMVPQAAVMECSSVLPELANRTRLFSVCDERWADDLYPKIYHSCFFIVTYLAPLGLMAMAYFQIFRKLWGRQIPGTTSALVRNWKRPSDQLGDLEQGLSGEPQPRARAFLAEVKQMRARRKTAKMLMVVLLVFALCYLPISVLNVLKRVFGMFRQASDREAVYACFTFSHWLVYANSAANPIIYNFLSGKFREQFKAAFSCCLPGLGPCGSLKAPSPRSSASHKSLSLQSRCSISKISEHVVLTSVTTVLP

In the case of `O=C(Nc1ccc2ccccc2c1)Nc1ccc2snnc2c1`, the inhibition is reported as 60.2% (active).
In the case of `CCN(C(=O)CSc1ncnc2sccc12)c1c(N)n(Cc2ccccc2)c(=O)[nH]c1=O`, the inhibition is reported as 42.3% (active).
For `O=C(NC(Cc1c[nH]c2ccccc12)C(=O)N/N=C/c1ccc(Br)cc1)c1cccs1` (centres undefined), the inhibition was 68.7% (active).
For `O=c1c2cc([N+](=O)[O-])ccc2nc2n1CCC2`, the inhibition was 59.2% (active).
For `COc1ccc(C(=O)O/N=C(\N)c2ccccn2)cc1[N+](=O)[O-]`, the inhibition was 28.6% (active).
`O=C(O[C@@H]1[C@H](Cc2ccccc2)NS(=O)(=O)[C@H]2C[C@@H]3C=C[C@]12O3)c1ccccc1Br` was tested, and the inhibition was 52.4% (active).
`COc1cc(C(=S)N2CCOCC2)cc(OC)c1OC(=O)c1ccc([N+](=O)[O-])cc1[N+](=O)[O-]` was tested, and the inhibition was 113% (active).
`CC(=O)Oc1ccc(C(C)=O)c2c1OCCO2` was tested, and the inhibition was 88.7% (active).
With `COc1ccc(CCn2c(NCCCN3CCOCC3)nc3c2c(=O)[nH]c(=O)n3C)cc1` the inhibition was 101% (active).
In the case of `CC(C)(C)c1cc(C(=O)N/N=C/c2ccc([N+](=O)[O-])s2)n[nH]1`, the inhibition is reported as 56.3% (active).

In order of falling inhibition:
1. COc1cc(C(=S)N2CCOCC2)cc(OC)c1OC(=O)c1cc([N+](=O)[O-])cc([N+](=O)[O-])c1  66.5%
2. N/C(=N\OC(=O)c1ccc([N+](=O)[O-])cc1)c1ccccn1  53.4%
3. COc1ccc2ccccc2c1/C=N/NC(=O)c1cc(C)[nH]n1  39.3%
4. O=C(Nc1cccc(Br)c1)c1ccc2snnc2c1  28.6%
5. Cc1c(C(=O)Nc2cccc(S(=O)(=O)N3CCOCC3)c2)oc2ccccc12  24.2%
6. Cc1cccc([C@H]2[C@@H]3C=CC[C@@H](C)[C@@H]3C(=O)N2Cc2ccccc2)c1  23.4%
7. Cc1ccc(S(=O)(=O)Nc2ccc(F)c(S(=O)(=O)N3CCOCC3)c2)cc1  21.7%
8. CCN(C(=O)COC(=O)c1sccc1C)c1c(N)n(Cc2ccccc2)c(=O)[nH]c1=O  21.4%
9. Cc1ccccc1NCC(=O)N/N=C\c1ccc([N+](=O)[O-])s1  20.9%
10. COc1ccc(CCn2c(NN=C3CCCC3)nc3c2c(=O)[nH]c(=O)n3C)cc1  18.2%
11. CC(=O)Nc1ccc(/C=N/NC(=O)c2cccs2)cc1  18.1%
12. CC(C)(C)OC(=O)C1=C(CO)CS[C@@H]2[C@H](NC(=O)Cc3ccccc3)C(=O)N12  17.7%
13. O=C(CSc1nc2ccccc2c(=O)n1-c1ccccc1F)N1CCOCC1  16.2%
14. O=C(O[C@H]1[C@H](Cc2ccccc2)NS(=O)(=O)[C@H]2C[C@@H]3C=C[C@]12O3)c1ccc([N+](=O)[O-])cc1  15.9%
15. Cc1ccc(C(=O)O/N=C(\N)c2ccccn2)cc1Cl  14.1%
16. CCNC(=S)N1CCN(S(=O)(=O)c2ccc(Cl)s2)CC1  13.3%
17. CC(=O)NC(Cc1c[nH]c2ccccc12)C(=O)O (centres undefined)  11.3%
18. O=C(COC(=O)c1ccc(O)cc1O)c1ccc2c(c1)OCCO2  9.27%
19. O=C1COc2ccc(C(=O)COC(=O)c3ccccc3Cl)cc2N1  8.89%
20. COc1ccc(C(=O)NCc2ccccc2C)cc1S(=O)(=O)NC1CCCC1  8.7%
21. O=C(NCCc1ccco1)c1ccc(OCc2cn3ccccc3n2)cc1  8.69%
22. COc1ccc(-c2c(C#Cc3ccsc3)c3cc(-c4ccc(CN5CCOCC5)cc4)ccc3n2C)cc1  8.67%
23. COc1cc(C(=S)N2CCOCC2)cc(OC)c1OC(=O)c1cc([N+](=O)[O-])c(C)c([N+](=O)[O-])c1  8.29%
24. O=C(NNS(=O)(=O)c1c(F)cc(F)c(Cl)c1F)C12CC3CC(CC(C3)C1)C2  6.19%
25. CCCCN(CC)C(=S)Nc1ccc2nc3n(c(=O)c2c1)CCCCC3  5.73%
26. O=C(Nc1ccc2nc3n(c(=O)c2c1)CCCC3)c1ccc(Cl)nc1  4.47%
27. CC(C)C(NC(=O)c1c(F)cccc1F)C(=O)NNC(=O)c1ccccc1 (centres undefined)  2.8%
28. COc1ccc(C(=O)O)cc1S(=O)(=O)NC1CCN(Cc2ccccc2)CC1  2.69%
29. CCCN(C(=O)CSc1nnc(N)s1)c1c(N)n(Cc2ccccc2)c(=O)[nH]c1=O  2.18%
30. O=C(NCCCN1CCOCC1)c1cn(-c2ccccc2)nc1-c1ccc(F)cc1  1.24%
31. CC(=O)c1ccc2c(c1)OCCOCCOc1ccc(C(C)=O)cc1OCCOCCO2  0.66%
32. CC(=O)c1ccc(OC(=O)N2CCOCC2)cc1  0.24%
33. CC(=O)C(CC(=O)N1CCCC1)C(=O)Nc1ccc(Cl)cc1 (centres undefined)  -2.02%
34. COc1ccc(CNc2nc3c(c(=O)[nH]c(=O)n3C)n2Cc2ccccc2)cc1  -5.7%

Source: PubChem BioAssay AID485270 (The Scripps Research Institute Molecular Screening Center, 2010)
